Assay results taken from PubChem BioAssay AID624330 (Southern Research Specialized Biocontainment Screening …, 2012).
Out of some 340,000 compounds screened, about 2,100 (0.62%) were called active.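 The calls were made as follows: active = first-screen hits whose inhibition reached a set limit at any dose in the follow-up dose series; inconclusive = inhibition above the set first-screen limit but never retested; inactive = the rest.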 Not all results are given here. Potency and affinity values are given separately.

Biological target: Rac GTPase-activating protein 1 (Homo sapiens) (UniProt Q9H0H5)
Assay: MgcRacGAP GTPase-activating activity inhibitors, confirmation, biochemical, ADP Hunter fluorescence, primary and confirmatory (AID 624330);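 also: fluorescence reports GDP produced by GAP-driven GTP hydrolysis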
Conditions: MgcRacGAP-stimulated Rac1 GTP hydrolysis, at 30 µM, active compounds read high, GST-tagged Rac1 F28L mutant substrate

Chain of Rac GTPase-activating protein 1 (Homo sapiens) (Q9H0H5 whole entry, looked up): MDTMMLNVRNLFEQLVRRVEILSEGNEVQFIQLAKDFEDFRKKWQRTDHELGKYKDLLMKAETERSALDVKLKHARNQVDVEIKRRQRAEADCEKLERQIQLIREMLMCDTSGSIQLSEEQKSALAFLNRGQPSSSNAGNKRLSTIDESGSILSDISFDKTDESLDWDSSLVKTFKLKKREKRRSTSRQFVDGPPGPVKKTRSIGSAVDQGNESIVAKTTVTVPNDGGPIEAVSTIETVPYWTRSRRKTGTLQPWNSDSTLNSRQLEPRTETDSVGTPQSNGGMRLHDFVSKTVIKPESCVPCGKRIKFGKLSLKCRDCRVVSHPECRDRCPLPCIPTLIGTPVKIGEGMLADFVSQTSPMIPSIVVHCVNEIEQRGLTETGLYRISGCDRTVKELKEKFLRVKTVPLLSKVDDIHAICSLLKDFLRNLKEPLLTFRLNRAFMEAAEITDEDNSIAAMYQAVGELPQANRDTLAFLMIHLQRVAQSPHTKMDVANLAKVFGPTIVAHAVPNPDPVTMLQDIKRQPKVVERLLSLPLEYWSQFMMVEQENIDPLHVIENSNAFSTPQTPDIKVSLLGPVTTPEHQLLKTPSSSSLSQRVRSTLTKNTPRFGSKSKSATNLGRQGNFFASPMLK

inhibition, inactive:
CCOc1ncccc1C(=O)OCC(=O)NCc1ccccc1 5.95%
O=C(CN1CCN(C2CCCCC2)CC1)Nc1cccc2ccccc12 15.3%
O=C(CN1CCCCC1)Nc1ccccc1-c1ccccc1 6.84%
Cc1cc(C)cc(OCC(=O)N2CCN(c3ncccn3)CC2)c1 1.56%
COc1ccc(N(C(=O)COc2cccc(C)c2)S(=O)(=O)c2ccc(C)cc2)cc1 7.24%
COc1ccc(OC(=O)COc2ccc(Cl)cc2)cc1 10.7%
Cc1ccc(OCC(=O)Oc2ccc(C(C)C)cc2)cc1 15.2%
Cc1ccc(OC(=O)COc2ccccc2C)cc1 9.41%
Cc1cccc(OCC(=O)Oc2ccc(Cl)cc2)c1 14.7%
COc1ccc(CC(=O)Oc2cc(C)ccc2C)cc1 4.1%
Cc1ccc(C(=O)C[n+]2ccc(-c3nnc4n3CCC4)cc2)cc1 -12.9%
CN(C(=O)CSc1nnc(-c2ccccc2F)n1N)C1CCCCC1 4.13%
Cc1noc(C)c1NC(=O)NCCN1CCN(Cc2ccccc2)CC1 11.3%
CCOc1ccc2[nH]c(=O)c(CN(CCN3CCCC3)C(=S)Nc3ccccc3OC)cc2c1 3.77%
C=CCc1ccccc1OCC(=O)N/N=C/c1ccc(OC(C)=O)cc1OC(C)=O -0.28%
C1=CC2=NC34CCCCC3CC3=C(CCCC3)N4C2=CC1=NC1CCCCC1 (stereo not drawn) 11.1%
COc1ccc(CNC2CCCc3ccccc32)cc1OC (stereo not drawn) 6.79%
CCOc1ccc(NC(=O)NC2CCCc3ccccc32)cc1 (stereo not drawn) 13.3%
CCOc1ccc(N=Nc2ccc(O)c3ncccc23)cc1 5.89%
CCOc1ccc2[nH]c3ncccc3c(=O)c2c1 3.15%
COc1cc(/C=N/NC(=O)c2cc(C)oc2C)cc(OC)c1OC -1.5%
COc1ccc(/C=N/NC(=O)c2ccoc2C)cc1OC 6.81%
COc1cc(/C=N/NC(=O)c2ccoc2C)cc(OC)c1O 21.6%
COc1cc(/C=N/NC(=O)c2cc(C)oc2C)ccc1OCc1ccccc1 5.24%
COc1ccc(/C=N/NC(=O)c2cc(C)oc2C)cc1OCc1ccccc1 11.1%
COc1ccc(/C=N/NC(=O)c2cc(C)oc2C)cc1OC 3.85%
Cc1ccc(S(=O)(=O)N2CCN(C(=O)c3ccco3)CC2)c(C)c1 6.61%
CC(=O)Nc1ccc(S(=O)(=O)N2CCCC3CCCCC32)cc1 (stereo not drawn) 2.55%
